NadD block: inhibitors of S. aureus NadD, primary screen, biochemical, colorimetric, uHTS | purified NadD enzyme, colorimetric absorbance read-out | inhibition, % at 20 µM | hit rate 0.78% among 360,000 | AID 602399, 2012; in the data active = inhibition above about 26%
FAS TE block: FAS thioesterase domain inhibitors, primary screen, biochemical, fluorescence intensity, uHTS. recombinant FAS-TE, OMFH fluorogenic substrate, fluorescence endpoint. inhibition, % at 15 µM. Fatty acid synthase (Homo sapiens), P49327. hit rate 0.67% among 360,000. AID 602261, 2012;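 active = compounds whose normalised, plate-corrected inhibition of enzyme fluorescence in the single-dose primary screen is 50% or more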;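 also: 0% = DMSO with enzyme and 100% = substrate without enzyme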
Calb FLC: C. albicans growth inhibition with fluconazole, primary screen, CaCi-2 strain, Alamar Blue fluorescence | hit rate 0.57% among 300,000 | AID 1979, 2009 | growth inhibition, % (concentration not given with the values) | C. albicans CaCi-2 (fluconazole-resistant clinical isolate) + fluconazole, 48 h;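 active = growth inhibition above about 58% in most replicates, limit read from the data, passing the limit was not always enough; inconclusive = exactly half the replicates above a set limit; inactive = most replicates below a set limit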;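 also: all wells also contain fluconazole at 8 µg/ml as a sub-toxic cotreatment; 0% = median of DMSO wells and 100% = median of geldanamycin control wells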
SUMO Mot1 rescue: yeast Mot1-301 growth rescue at high temperature, primary screen, SUMOylation pathway inhibitor project, S. cerevisiae, ATP luminescence, 38.5C; S. cerevisiae Mot1-301 growth rescue; percent above DMSO median, 100 means doubled; AID 2716, 2010; hit rate 1% among 320,000; growth rescue, % at 18.8 µM;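 active = every valid replicate shows activation above 250% relative to neutral control wells; inactive = the rest, any valid replicate at or below 250%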;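 also: OY570 slx delta 5 strain wells were the positive control but not used for scaling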
ATG4B inhibitor: ATG4B protease inhibitors, primary screen, biochemical, fluorescence, uHTS; ATG4B cleavage of LC3-PLA2, NBD-HPC fluorescence, 1 h; Cysteine protease ATG4B (Homo sapiens), Q9Y4P1; hit rate 0.51% among 340,000; inhibition, % at 8.33 µM; in the data active = inhibition above about 40%
Target sequence (Q9Y4P1 whole entry, looked up): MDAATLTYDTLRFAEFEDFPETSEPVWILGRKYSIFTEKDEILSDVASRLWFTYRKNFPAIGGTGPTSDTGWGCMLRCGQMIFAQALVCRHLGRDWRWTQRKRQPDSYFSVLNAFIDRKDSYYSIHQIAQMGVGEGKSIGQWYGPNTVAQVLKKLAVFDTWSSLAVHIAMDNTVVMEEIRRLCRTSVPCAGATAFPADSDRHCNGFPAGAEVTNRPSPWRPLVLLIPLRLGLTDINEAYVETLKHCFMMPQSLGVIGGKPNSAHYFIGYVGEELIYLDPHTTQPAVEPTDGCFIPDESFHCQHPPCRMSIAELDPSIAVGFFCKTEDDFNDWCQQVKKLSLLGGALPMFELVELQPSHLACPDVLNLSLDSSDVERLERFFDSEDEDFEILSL
* marks the source's active call; other numbers are inactive results; u = inconclusive; x = not tested or not shown. This is a sample that favours compounds with a hit; in the whole collection about 3.1% have one here.

SMILES	NadD block	FAS TE block	Calb FLC	SUMO Mot1 rescue	ATG4B inhibitor
Cc1cc(C)c(NS(=O)(=O)c2cccc3cccnc23)c(C)c1	-1	7	73*	2	-3
COC(=O)C1(c2ccccc2)NC(c2ccc(O)cc2)C2C(=O)N(c3ccc4c(c3)OCO4)C(=O)C21 (configuration not stated)	2	-4	-1	260*	-17
CC1(C)CC(=O)C=C(C(=O)N2CCCC(C(=O)c3cccc(C(F)(F)F)c3)C2)O1 (configuration not stated)	-3	-6	-4	32	-9
Cc1ccc(S(=O)(=O)N2N=C3CCCCC3C2(O)C(F)(F)F)cc1 (configuration not stated)	-3	-2	-27	18	10
O=C1c2ccccc2NC(c2ccc(-c3ccc(Br)cc3)o2)N1O (configuration not stated)	12	-37	102*	-1	13
CC(=O)Nc1cccc(/C(C)=N/Nc2ccc(S(=O)(=O)Nc3ccccc3C(=O)O)cc2[N+](=O)[O-])c1	22	40	x	x	23
COCCn1nnnc1C(CC(C)C)N1CCN(c2nc3ccccc3s2)CC1 (configuration not stated)	1	-1	2	77	-6
CC(=O)Nc1nc(C)c(C(C)=O)s1	-1	-7	-1	341*	6
CC1(C)CC(=O)N(c2ccc(Cl)cc2Cl)C(=O)C1	-8	-2	1	-21	3
COc1cccc(NC(=O)c2ccc3nc(C)sc3c2)c1	3	0	99*	15	1
O=C(OCC(=O)N1CCN(c2ccccc2)CC1)c1ncc(Cl)c(Cl)c1Cl	-7	18	-6	21	-4
COc1cc(OC)cc(C(=O)NC2CCN(Cc3nnnn3Cc3ccc(F)cc3)CC2)c1	-5	-8	116*	1	-2
COc1ccc(/C=N\Nc2ccccc2[N+](=O)[O-])c(C(=O)O)c1OC	3	2	-13	974*	-5
COc1cccc2c1C(=O)c1c(O)c3c(c(O)c1C2=O)CC(O)(C(=O)CO)CC3OC1CC(N(C)C)C(O)C(C)O1 (configuration not stated)	33*	-128	x	x	-23
O=C(Cc1ccccc1)N/N=C/c1ccccc1Cl	-1	0	116*	5	-2
CCCCN(CCCC)CCNC(=O)c1ccc2nc(-c3ccccc3NC(C)=O)c(=O)[nH]c2c1	-3	-8	18	561*	-6
O=C(NNC(=O)c1ccc(Cl)s1)c1csc(N2CCOCC2)n1	0	-4	-6	-12	-6
O=C(Nc1nnc(-c2ccncc2)o1)c1ccc2ccccc2c1	5	-1	90*	-12	3
C=CCc1cc(C=Nc2ccc(N3CCOCC3)cc2)cc(OCC)c1O	-3	0	x	x	9
C/C(=N\O)c1cc(Cl)cc(Cl)c1O	-2	-82	77*	35	11
Cc1ccc(C)c(NC(=O)CSc2nc(=O)n(CCN3CCOCC3)c3c2CCCC3)c1	1	-10	0	-20	-4
CCOC(=O)[C@]12CCC=C1N(Cc1ccccc1)C(=O)[C@H](CC(=O)NCc1ccc(OC)c(OC)c1)C2	2	-8	x	x	x
O=C(COc1ccccc1)Nc1nnc(S(=O)(=O)N2CCCCCC2)s1	0	-6	-9	-9	-7
CN(Cc1ccccc1)S(=O)(=O)c1ccc(C(=O)Nc2nnc(C3CC3)o2)cc1	16	7	85*	35	-8
Cn1cc([N+](=O)[O-])c(C(=O)Nc2ccc(C(=O)N3CCCCC3)cc2)n1	-6	-8	6	-7	-2
SMILES	NadD block	FAS TE block	Calb FLC	SUMO Mot1 rescue	ATG4B inhibitor
O=C(NC(C(=O)N/N=C/c1cccc2ccccc12)c1n[nH]c(=O)c2ccccc12)c1ccccc1 (configuration not stated)	11	23	3	-5	-19
Cc1cc2c(cc1S(=O)(=O)NCc1ccccc1)OCC(=O)N2	0	-6	-14	-5	-2
O=C(Nc1nc2c(Cl)cccc2s1)c1ccc(Br)o1	0	-3	54*	-11	8
COc1ccc(NC(=O)/C(N=Nc2ccc(Cl)c(S(=O)(=O)Nc3ccc(Cl)cc3)c2)=C(\C)O)cc1	31*	21	x	-5	4
COc1cc(OC)cc(C(=O)NNC(=O)Cc2ccc(OC)c(S(=O)(=O)N3CCOCC3)c2)c1	2	-3	110*	x	1
COc1ccc(C2c3c(ccc4ccccc34)Oc3ncn4nc(-c5ccco5)nc4c32)cc1OC (configuration not stated)	4	20	7	1	3
CCOC(=O)c1ccc(N2C(=O)C3CCCN3C2=S)cc1 (configuration not stated)	-2	-2	x	13	2
Cc1ccccc1Cn1cnc2c(cnn2C(C)(C)C)c1=O	5	0	8	0	13
Cc1ccc2c(c1)sc(-c1ccc(N(C)C)cc1)[n+]2C	-1	-7	90*	4	2
Cc1ccc(OCC(=O)N/N=C\c2c(C)[nH]n(-c3ccccc3)c2=O)c([N+](=O)[O-])c1	-12	10	106*	-16	-2
CCOc1ccc(C(=O)/C=C/c2ccc(OC)c(OC)c2)cc1	-10	7	31	8	-11
O=C(OCc1ccccc1)N1CCN(C(c2ccnc3ccccc23)c2nnnn2-c2ccc3c(c2)OCCO3)CC1 (configuration not stated)	9	30	x	x	x
CCOc1ccc(CCNC(=O)CSc2n[nH]c(N)n2)cc1OCC	-2	-8	1	357*	12
Cc1ccc(-n2c(C)cc(/C([O-])=C(/C(=S)Nc3ccc(F)c(Cl)c3)[n+]3ccccc3)c2C)cc1	27	2	110*	-18	-2
O=C(Oc1ccc2c3c(c(=O)oc2c1)CCCC3)c1cccs1	-9	43	15	-2	11
O=C(NC(=S)N1CCCCC1)c1cccnc1	4	-8	-2	344*	-5
NC(=O)c1ccccc1OCc1nnc(-c2ccccc2Br)o1	3	-5	-4	-4	-8
COc1ccc(-c2csc(-c3[nH]cnc3N)n2)cc1	14	-12	-3	9	-1
Cc1nc(SCC(=O)N2CCCCC2)c2c(C)c(C)sc2n1	1	-1	-2	309*	33
Cc1ccc(-n2c(-c3ccccc3)c[n+]3c2CCC3)cc1	5	-5	96*	x	-4
N#Cc1c(NCCN)nc(NCc2ccccc2)c2c1CCN(Cc1ccccc1)C2	30*	-52	x	x	8
COc1ccc(O)c(/C=N/NC(=O)c2cccc(N3CCCC3=O)c2)c1	0	-5	-7	-9	-16
COc1ccccc1CNC(=O)Cn1cc([N+](=O)[O-])ccc1=O	4	9	1	-12	0
CC(NS(=O)(=O)c1c(N)n(C)c(=O)n(C)c1=O)c1ccccc1 (configuration not stated)	-4	-6	x	-12	0
O=S(=O)(c1ccccc1)c1nc(Nc2cccc(O)c2)sc1Cl	-3	8	22	-12	-15

High-throughput results deposited in PubChem by several laboratories.
